The results in this text go back to PubChem BioAssay (EPA / NIEHS).

Results filed as inconclusive are left out. The source holds several records for some structures; these can differ, active in one and inactive in another. The source made the active and inactive calls. The calls were made as follows: active = hit-call score of the fitted dose curve at least 0.9, where 1 is the maximum; inconclusive = response in the unintended direction; inactive = score below 0.9.

human AKT serine/threonine Kinase 1 (AKT1), AKT1 (gene 207), sequence (P31749 whole entry, looked up): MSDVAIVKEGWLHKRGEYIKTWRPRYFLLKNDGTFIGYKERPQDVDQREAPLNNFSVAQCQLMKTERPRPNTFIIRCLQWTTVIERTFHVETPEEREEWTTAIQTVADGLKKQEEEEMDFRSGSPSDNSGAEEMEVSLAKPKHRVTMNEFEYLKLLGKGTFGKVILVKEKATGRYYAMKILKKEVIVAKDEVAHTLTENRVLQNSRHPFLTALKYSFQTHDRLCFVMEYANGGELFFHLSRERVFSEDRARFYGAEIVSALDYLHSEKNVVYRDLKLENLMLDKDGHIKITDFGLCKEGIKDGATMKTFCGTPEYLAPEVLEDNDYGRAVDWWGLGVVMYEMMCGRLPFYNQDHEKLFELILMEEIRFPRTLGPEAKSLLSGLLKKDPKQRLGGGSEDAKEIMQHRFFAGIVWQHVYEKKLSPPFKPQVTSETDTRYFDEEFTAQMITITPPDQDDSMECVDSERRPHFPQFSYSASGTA

In this experiment the target is human AKT serine/threonine Kinase 1 (AKT1), AKT1 (gene 207) (UniProt P31749). Nature of the experiment: NVS_ENZ_hAKT1: NovaScreen (NVS) Enzymatic Assay for human AKT serine/threonine Kinase 1 (AKT1) (AID 2283138). The protocol:
NVS_ENZ_hAKT1 is a biochemical, single-readout assay that uses extracted gene-proteins in a cell-free assay. Measurements were taken 1 hour after chemical dosing in a 384-well plate.NVS_ENZ_hAKT1 is one of one assay component(s) measured or calculated from the NVS_ENZ_hAKT1 assay. It is designed to make measurements of enzyme activity, a form of enzyme reporter, as detected with fluorescence intensity signals by Fluorescence and electrophoretic mobility shift technology.Data from the assay component NVS_ENZ_hAKT1 was analyzed into 1 assay endpoint. This assay endpoint, NVS_ENZ_hAKT1, was analyzed in the positive analysis fitting direction relative to DMSO as the negative control and baseline of activity. Using a type of enzyme reporter, loss-of-signal activity can be used to understand changes in the enzymatic activity as they relate to the gene AKT1. Furthermore, this assay endpoint can be referred to as a primary readout, because this assay has produced multiple assay endpoints where this one serves a enzymatic activity function. To generalize the intended target to other relatable targets, this assay endpoint is annotated to the kinase intended target family, where the subfamily is serine/threonine kinase.
Binding assays used specific radioligands (tritiated, iodinated) with non-radioactive competitive displacement ligands in agonist or antagonist protocols (as indicated) and various reference compounds and inhibitors to titrate specific binding to receptors and transporters. Most enzyme assays (CYPs, kinases, phosphatases, proteases, HDACs) used recombinant protein and specific substrates (fluorescence mostly, some colorimetric and radioactive) and inhibitors, followed by a biochemical separation of substrate and product. All assays for the biochemical HTS were initially run in duplicate at a single concentration (10 uM for CYP450 assays and 25 uM for all others). Assay-chemical combinations meeting a pre-defined threshold (e.g., 30% inhibition and other criteria defined below) were then run in singleton concentration-response format with maximum concentration of 20 uM for CYPs and 50 uM for all others. Each assay was run with positive and negative controls, and concurrent controls on every plate. The follow-up (secondary) screen tested active chemical-pairs in concentration series, as well as a few additional assays not tested in the primary screen, some selected negative inactives, and several cases re-run in the concentration series for confirmatory purposes.
For the molecule `N#Cc1cc(Br)c(O)c(Br)c1`, the molecule was classed as inactive.

For `CON(C)C(=O)Nc1ccc(Cl)c(Cl)c1`, the outcome was inactive.

Consider `Oc1ccccc1-c1ccccc1`, for which the result was inactive.

For `CO/C=C(/C(=O)OC)c1ccccc1Oc1cc(Oc2ccccc2C#N)ncn1`, the AC50 was 14.7 µM (active) and the outcome was inactive.

With `CCCCOC(=O)c1ccccc1C(=O)OCCCC`, the call was inactive.

Take `CC1COC(Cn2cncn2)(c2ccc(Oc3ccc(Cl)cc3)cc2Cl)O1` (stereo unspecified): the result was inactive.

`Cc1ccc(-c2c(Cl)nc(C#N)n2S(=O)(=O)N(C)C)cc1`: the call was inactive.

Take `CCCCNC(=O)n1c(NC(=O)OC)nc2ccccc21`: the call was inactive.

Take `CCCN(CCC)c1c([N+](=O)[O-])cc(S(N)(=O)=O)cc1[N+](=O)[O-]`: the outcome was inactive.

For the molecule `CCOP(=S)(OCC)SCn1c(=O)oc2cc(Cl)ccc21`, the result was inactive.

Broadly, the AC50 is the concentration giving half of the maximal activity seen.
